Measured values as given in PubChem BioAssay (NCATS).

molecular target: Catechol O-methyltransferase (Homo sapiens) (UniProt P21964); experiment: Confirmatory Screen for Target Class Profiling of Small Molecule Inhibitors of Methyltransferases (AID 1745852); conditions: MTase-Glo luminescence, SAH detection, recombinant enzyme; measured here: COMT max response; stronger effect = lower value
Sequence (P21964 whole entry, looked up): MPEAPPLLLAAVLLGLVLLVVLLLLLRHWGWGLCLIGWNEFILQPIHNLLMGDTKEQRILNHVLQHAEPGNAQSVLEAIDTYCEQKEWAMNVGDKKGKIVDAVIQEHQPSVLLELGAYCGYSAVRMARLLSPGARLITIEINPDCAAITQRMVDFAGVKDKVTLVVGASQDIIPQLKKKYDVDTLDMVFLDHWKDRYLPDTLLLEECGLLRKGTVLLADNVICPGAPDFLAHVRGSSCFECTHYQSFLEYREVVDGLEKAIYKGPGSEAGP

Compound	activity [%]
CCc1ccc(C=C2SC(=S)NC2=O)cc1	-2.96
NC(=O)c1cnc(-c2ccc(C3(N)CCC3)cc2)c(-c2ccccc2)c1	-7.58
COc1ccc2c(Oc3ccc(NC(=O)c4c(C)n(CC(C)(C)O)n(-c5ccccc5)c4=O)cc3F)ccnc2c1	-4.14
CN1CCN(CCOc2cc(OC3CCOCC3)c3c(Nc4c(Cl)ccc5c4OCO5)ncnc3c2)CC1	-14.1
COc1cc(N2CCC(N3CCN(C)CC3)CC2)ccc1Nc1ncc(Cl)c(Nc2ccccc2S(=O)(=O)C(C)C)n1	-29.5
CC[C@]1(O)C[C@@H]2CN(CCc3c([nH]c4ccccc34)[C@@](C(=O)OC)(c3cc4c(cc3OC)N(C)[C@H]3[C@@](O)(C(=O)OC)[C@H](OC(C)=O)[C@]5(CC)C=CCN6CC[C@]43[C@@H]65)C2)C1	7.74
CC(=O)N(C)C1(c2ccccc2)CCN(CCC[C@]2(c3ccc(Cl)c(Cl)c3)CCCN(C(=O)c3ccccc3)C2)CC1	-5.14
CC1(C)CCC(CN2CCN(c3ccc(C(=O)NS(=O)(=O)c4ccc(NCC5CCOCC5)c([N+](=O)[O-])c4)c(Oc4cnc5[nH]ccc5c4)c3)CC2)=C(c2ccc(Cl)cc2)C1	-3.58
